# Measurements: PubChem BioAssay (Tox21)
# Records with an inconclusive call do not appear. A call without a number means that no potency is given here. Activity calls are given as the source filed them. Calls follow the shape of the dose curve; as a rule, active = well fitted inhibition curve with a large enough effect in the repeat runs; inconclusive = weak or mixed curves; inactive = no such curve, though single readings can be large or run the other way.
# Experiments:
# [1] = target: Cytochrome P450 2C9 (Homo sapiens) (UniProt P11712); assay: Cytochrome P450 Family 2 Subfamily C Member 9 (CYP2C9) small molecule antagonists: luciferase reporter qHTS assay (AID 1671198); also: nearly all actives have a fitted effect of over 50% in size
# In short: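 CYP2C9 activity was measured with a P450-Glo proluciferin substrate. Enzyme–substrate mix was held with compound for 10 min at room temperature, then NADPH regeneration solution was added for 1 h at 37C. Luciferin product was read as luminescence.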
# [2] = target: Cytochrome P450 2C19 (Homo sapiens) (UniProt P33261); assay: Cytochrome P450 Family 2 Subfamily C Member 19 (CYP2C19) small molecule antagonists: luciferase reporter qHTS assay (AID 1671197); also: nearly all actives have a fitted effect of over 65% in size
# In short: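 P450-Glo CYP2C19 system: enzyme-substrate mix with compound 10 min at room temperature, then NADPH regeneration solution, 1 h at 37C. Proluciferin-to-luciferin conversion detected by luminescence after 20 min with detection reagent; ketoconazole as positive control.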
# [3] = target: Cytochrome P450 3A4 (Homo sapiens) (UniProt P08684); assay: Cytochrome P450 Family 3 Subfamily A Member 4 (CYP3A4) small molecule antagonists: luciferase reporter qHTS assay (AID 1671201); also: nearly all actives have a fitted effect of over 50% in size
# In short: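 CYP3A4 activity was followed with a P450-Glo proluciferin substrate. Test compounds in DMSO were preincubated 10 min; NADPH regeneration then ran 1 h, and light output was read 20 min after detection reagent.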
# Potency is read from the fitted curve at half-maximal effect.
# Sequence of Cytochrome P450 2C19 (Homo sapiens) (P33261 whole entry, looked up): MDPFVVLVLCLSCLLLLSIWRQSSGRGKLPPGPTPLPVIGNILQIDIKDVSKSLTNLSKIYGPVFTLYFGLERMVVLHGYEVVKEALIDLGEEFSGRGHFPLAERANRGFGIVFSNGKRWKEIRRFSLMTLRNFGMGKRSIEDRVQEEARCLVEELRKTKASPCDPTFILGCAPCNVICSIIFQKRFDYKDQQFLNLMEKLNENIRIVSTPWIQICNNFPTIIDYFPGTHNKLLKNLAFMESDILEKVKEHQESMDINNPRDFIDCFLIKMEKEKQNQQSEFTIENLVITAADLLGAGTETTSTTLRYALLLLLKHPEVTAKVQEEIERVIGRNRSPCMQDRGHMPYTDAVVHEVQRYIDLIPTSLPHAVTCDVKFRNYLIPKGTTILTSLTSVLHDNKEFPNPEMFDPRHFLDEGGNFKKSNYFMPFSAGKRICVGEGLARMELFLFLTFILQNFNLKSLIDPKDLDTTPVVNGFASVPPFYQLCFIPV
# Sequence of Cytochrome P450 3A4 (Homo sapiens) (P08684 whole entry, looked up): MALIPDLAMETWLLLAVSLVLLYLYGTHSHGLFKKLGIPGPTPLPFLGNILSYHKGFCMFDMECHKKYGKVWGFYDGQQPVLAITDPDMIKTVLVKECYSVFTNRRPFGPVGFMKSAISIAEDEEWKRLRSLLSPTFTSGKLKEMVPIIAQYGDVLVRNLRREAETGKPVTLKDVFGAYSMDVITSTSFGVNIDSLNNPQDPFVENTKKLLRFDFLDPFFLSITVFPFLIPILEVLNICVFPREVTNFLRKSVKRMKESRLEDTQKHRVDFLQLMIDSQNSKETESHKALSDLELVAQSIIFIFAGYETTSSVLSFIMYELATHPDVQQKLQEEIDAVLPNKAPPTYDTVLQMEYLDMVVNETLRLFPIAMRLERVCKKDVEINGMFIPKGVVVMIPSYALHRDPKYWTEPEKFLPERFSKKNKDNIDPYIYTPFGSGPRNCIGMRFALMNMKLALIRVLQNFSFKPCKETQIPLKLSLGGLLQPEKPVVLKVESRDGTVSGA
# Sequence of Cytochrome P450 2C9 (Homo sapiens) (P11712 whole entry, looked up): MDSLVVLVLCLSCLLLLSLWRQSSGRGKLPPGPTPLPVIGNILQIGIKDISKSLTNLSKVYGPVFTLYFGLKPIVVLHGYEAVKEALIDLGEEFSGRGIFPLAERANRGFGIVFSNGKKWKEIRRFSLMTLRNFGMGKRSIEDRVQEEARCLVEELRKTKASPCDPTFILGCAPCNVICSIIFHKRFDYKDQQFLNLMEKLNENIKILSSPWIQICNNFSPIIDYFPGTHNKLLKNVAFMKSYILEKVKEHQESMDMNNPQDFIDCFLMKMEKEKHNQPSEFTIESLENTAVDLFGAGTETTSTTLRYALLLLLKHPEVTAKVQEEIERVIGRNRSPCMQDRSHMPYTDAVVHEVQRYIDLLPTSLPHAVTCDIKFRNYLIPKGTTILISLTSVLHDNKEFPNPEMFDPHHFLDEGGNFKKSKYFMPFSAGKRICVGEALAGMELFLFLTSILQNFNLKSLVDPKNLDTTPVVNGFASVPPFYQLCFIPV
SMILES,Potency [1],Potency [2],Potency [3]
Cc1c(C)c2c(c(C)c1OC(=O)CCC(=O)O)CC[C@@](C)(CCC[C@H](C)CCC[C@H](C)CCCC(C)C)O2,inactive,,
CCCCN(CCCC)C(=O)N(CCCC)CCCC,inactive,inactive,5.03 µM (active)
CCCC(c1cc(C(C)(C)C)c(O)cc1C)c1cc(C(C)(C)C)c(O)cc1C,3.6 µM (active),9.05 µM (active),5.09 µM (active)
CCC(C)(C)C1CCCCC1OC(C)=O (stereo not given),,inactive,inactive
COc1cc(/C=C/C(=O)O[C@H]2CC[C@]34C[C@]35CC[C@]3(C)[C@@H]([C@H](C)CCC=C(C)C)CC[C@@]3(C)[C@@H]5CC[C@H]4C2(C)C)ccc1O,inactive,inactive,inactive
Oc1ccc(C2(c3ccc(O)cc3)CC3CC2C2CCCC32)cc1 (stereo not given),38.4 µM (active),30.5 µM (active),38.4 µM (active)
